Read-out in test [1]: flavin-containing dimethylaniline monooxygenases 3 (FMO3), FMO3 (gene 2328)
Briefly: LTEA_HepaRG_FMO3: Life Technologies and Expression Analysis (LTEA) Assay for flavin-containing dimethylaniline monooxygenases 3 (FMO3) using HepaRG (AID 2283453). The note with it: mRNA level, 48 h; actives raise or lower the signal. The method in brief:
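Differentiated HepaRG cells in serum-free induction medium, exposed 48 h in duplicate to 8 half-log concentrations up to 100 uM in 0.5% DMSO. FMO3 mRNA by qRT-PCR, normalized to ACTB, GAPDH, POLR2A; bidirectional fit vs DMSO.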

Read-out in test [2]: Cytochrome P450 (CYP1A1), CYP1A1 (gene 1543)
Description: LTEA_HepaRG_CYP1A1: Life Technologies and Expression Analysis (LTEA) Assay for Cytochrome P450 (CYP1A1) using HepaRG (AID 2283454). The note with it: mRNA level, 48 h; actives raise or lower the signal. The method in brief: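 CYP1A1 transcript levels measured by Fluidigm qRT-PCR against three housekeeping genes, 48 h after chemical dosing of human HepaRG cells (highest concentration 100 uM, half-log steps, 0.5% DMSO vehicle). Gain or loss of signal fitted relative to DMSO.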

Read-out in test [3]: CFLAR gene, CFLAR (gene 8837)
Description: LTEA_HepaRG_CFLAR: Life Technologies and Expression Analysis (LTEA) Assay for CFLAR gene using HepaRG (AID 2283455). The note with it: mRNA level, 48 h; actives raise or lower the signal. The essentials: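 Differentiated HepaRG cells in serum-free induction medium were exposed 48 h in duplicate to eight half-log concentrations up to 100 uM in 0.5% DMSO; mRNA measured by TaqMan qRT-PCR, normalized to ACTB, GAPDH, POLR2A; bidirectional fitting versus DMSO.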

Read-out in test [4]: Forkhead box O1 (FOXO1), FOXO1 (gene 2308)
Briefly: LTEA_HepaRG_FOXO1: Life Technologies and Expression Analysis (LTEA) Assay for Forkhead box O1 (FOXO1) using HepaRG (AID 2283456). Particulars: mRNA level, 48 h; actives raise or lower the signal. The method in brief: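 Differentiated HepaRG cells, in serum-free induction medium with 0.5% DMSO, exposed 48 h in duplicate to 8-point half-log series from 100 uM. FOXO1 mRNA measured by TaqMan qRT-PCR, normalized to ACTB, GAPDH, POLR2A; bidirectional fit versus DMSO.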

The nature of test [5]: CEETOX_H295R_TESTO: CeeTox H295R High-throughput Steroidogenesis Assay for Testosterone (TESTO) (AID 2283457). Particulars: actives raise or lower the signal. The method in brief: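 Testosterone secreted into the medium over 48 h by H295R cells (maximum passage 10) was quantified by LC-MS/MS after MTBE extraction. Fitted in both directions against DMSO, with concentrations diluted until MTT viability was ≥70%.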

Read-out in test [6]: growth arrest and DNA damage 45 (GADD45A), GADD45A (gene 1647)
Briefly: LTEA_HepaRG_GADD45A: Life Technologies and Expression Analysis (LTEA) Assay for growth arrest and DNA damage 45 (GADD45A) using HepaRG (AID 2283458). Particulars: mRNA level, 48 h; actives raise or lower the signal. The method in brief: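 Differentiated HepaRG cells exposed 48 h in serum-free induction medium to 8 concentrations, top 100 uM in half-log steps, 0.5% DMSO. GADD45A mRNA quantified by qRT-PCR, normalized to ACTB, GAPDH and POLR2A; bidirectional fit versus DMSO.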

Read-out in test [7]: Forkhead box O3 (FOXO3), FOXO3 (gene 2309)
Briefly: LTEA_HepaRG_FOXO3: Life Technologies and Expression Analysis (LTEA) Assay for Forkhead box O3 (FOXO3) using HepaRG (AID 2283459). The note with it: mRNA level, 48 h; actives raise or lower the signal. The essentials:
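Differentiated human HepaRG cells, 48 h post-plating, exposed in duplicate for 48 h in serum-free induction medium; 8-point half-log series from 100 uM in 0.5% DMSO. FOXO3 mRNA by TaqMan qRT-PCR, normalized to ACTB/GAPDH/POLR2A; bidirectional fit versus DMSO.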

Read-out in test [8]: ABC Transporter (ABCB1), ABCB1 (gene 5243)
Description: LTEA_HepaRG_ABCB1: Life Technologies and Expression Analysis (LTEA) Assay for ABC Transporter (ABCB1) using HepaRG (AID 2283460). The note with it: mRNA level, 48 h; actives raise or lower the signal. The essentials:
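HepaRG cells exposed in duplicate for 48 h in serum-free induction medium to eight half-log concentrations up to 100 uM in 0.5% DMSO. ABCB1 mRNA quantified by qRT-PCR, normalised to ACTB, GAPDH and POLR2A; fitted bidirectionally versus DMSO.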

Read-out in test [9]: growth arrest and DNA damage 45 (GADD45B), GADD45B (gene 4616)
Description: LTEA_HepaRG_GADD45B: Life Technologies and Expression Analysis (LTEA) Assay for growth arrest and DNA damage 45 (GADD45B) using HepaRG (AID 2283461). Particulars: mRNA level, 48 h; actives raise or lower the signal. The method in brief: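 Transcript level quantified by Fluidigm TaqMan qRT-PCR with three housekeeping genes for normalization, analyzed for up- or down-regulation against 0.5% DMSO. HepaRG cultures dosed 48 h at eight half-log concentrations up to 100 uM, duplicates.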

Read-out in test [10]: ABC Transporter (ABCC3), ABCC3 (gene 8714)
Briefly: LTEA_HepaRG_ABCC3: Life Technologies and Expression Analysis (LTEA) Assay for ABC Transporter (ABCC3) using HepaRG (AID 2283462). Particulars: mRNA level, 48 h; actives raise or lower the signal. The essentials: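 Transcript level by TaqMan qRT-PCR, normalised to three housekeeping genes, fitted in both directions relative to vehicle. Chemicals tested in duplicate at eight half-log concentrations up to 100 uM for 48 h on HepaRG cells (0.5% DMSO).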

Read-out in test [11]: ABC Transporter (ABCB11), ABCB11 (gene 8647)
Briefly: LTEA_HepaRG_ABCB11: Life Technologies and Expression Analysis (LTEA) Assay for ABC Transporter (ABCB11) using HepaRG (AID 2283463). Particulars: mRNA level, 48 h; actives raise or lower the signal. The method in brief:
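Differentiated human HepaRG cells in serum-free induction medium, dosed in duplicate for 48 h. Eight-point half-log series from 100 uM in 0.5% DMSO; ABCB11 mRNA by qRT-PCR, normalized to ACTB, GAPDH, POLR2A, fitted bidirectionally versus DMSO.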

Read-out in test [12]: ABC Transporter (ABCC2), ABCC2 (gene 1244)
Briefly: LTEA_HepaRG_ABCC2: Life Technologies and Expression Analysis (LTEA) Assay for ABC Transporter (ABCC2) using HepaRG (AID 2283464). Particulars: mRNA level, 48 h; actives raise or lower the signal. The essentials: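 Endpoint is ABCC2 transcript level from qRT-PCR, normalized to three housekeeping genes and fitted bidirectionally relative to DMSO. Human HepaRG cells received test chemical for 48 h at up to 100 uM (8 points, half-log steps, 0.5% DMSO), duplicate wells.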

Read-out in test [13]: Broad substrate specificity ATP-binding cassette transporter ABCG2 (Homo sapiens) (UniProt Q9UNQ0)
Description: LTEA_HepaRG_ABCG2: Life Technologies and Expression Analysis (LTEA) Assay for ABC Transporter (ABCG2) using HepaRG (AID 2283465). Particulars: mRNA level, 48 h; actives raise or lower the signal. The method in brief:
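Differentiated HepaRG cells were exposed for 48 h in serum-free induction medium to 8 half-log concentrations, top 100 uM, in 0.5% DMSO. ABCG2 mRNA was measured by qRT-PCR, normalized to ACTB, GAPDH and POLR2A, with bidirectional fitting versus DMSO.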

Read-out in test [14]: ATP-citrate lyase (ACLY), ACLY (gene 47)
Briefly: LTEA_HepaRG_ACLY: Life Technologies and Expression Analysis (LTEA) Assay for ATP-citrate lyase (ACLY) using HepaRG (AID 2283466). The note with it: mRNA level, 48 h; actives raise or lower the signal. The essentials: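 Differentiated HepaRG cells exposed 48 h in serum-free induction medium to eight half-log concentrations up to 100 uM in 0.5% DMSO, duplicates. Transcript measured by Fluidigm TaqMan qRT-PCR, normalized to ACTB, GAPDH, POLR2A; bidirectional fit versus DMSO.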

Read-out in test [15]: Peroxisomal acyl-coenzyme A oxidase 1 (ACOX1) gene, ACOX1 (gene 51)
Description: LTEA_HepaRG_ACOX1: Life Technologies and Expression Analysis (LTEA) Assay for Peroxisomal acyl-coenzyme A oxidase 1 (ACOX1) gene using HepaRG (AID 2283467). Particulars: mRNA level, 48 h; actives raise or lower the signal. The method in brief:
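HepaRG cells, plated 48 h then switched to serum-free induction medium, were exposed in duplicate for 48 h to 8-point half-log concentrations up to 100 uM in 0.5% DMSO. ACOX1 mRNA was measured by qRT-PCR, normalized to ACTB/GAPDH/POLR2A, and fitted bidirectionally versus DMSO.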

Read-out in test [16]: Alkaline Phosphatase, Placental (ALPP) gene, ALPP (gene 250)
Briefly: LTEA_HepaRG_ALPP: Life Technologies and Expression Analysis (LTEA) Assay for Alkaline Phosphatase, Placental (ALPP) gene using HepaRG (AID 2283468). Particulars: mRNA level, 48 h; actives raise or lower the signal. The essentials: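 ALPP transcript level, measured by qRT-PCR and normalized to three housekeeping genes (ACTB, GAPDH, POLR2A), after 48 h dosing of differentiated HepaRG in serum-free induction medium. Top concentration 100 uM with half-log dilutions (8 points, 0.5% DMSO, duplicates); bidirectional fitting relative to DMSO.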

Read-out in test [17]: Bcl-2 (BAD) gene, BAD (gene 572)
Description: LTEA_HepaRG_BAD: Life Technologies and Expression Analysis (LTEA) Assay for Bcl-2 (BAD) gene using HepaRG (AID 2283469). Particulars: mRNA level, 48 h; actives raise or lower the signal. The essentials: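 Differentiated HepaRG cells were exposed in duplicate in 0.5% DMSO for 48 h to eight-point half-log concentrations up to 100 uM. BAD mRNA was measured by Fluidigm TaqMan qRT-PCR, normalized to ACTB, GAPDH and POLR2A, and fitted bidirectionally against DMSO.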

Read-out in test [18]: Bcl-2 (BAX) gene, BAX (gene 581)
Description: LTEA_HepaRG_BAX: Life Technologies and Expression Analysis (LTEA) Assay for Bcl-2 (BAX) gene using HepaRG (AID 2283470). The note with it: mRNA level, 48 h; actives raise or lower the signal. The method in brief: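 Differentiated HepaRG cells exposed 48 h in serum-free induction medium, eight half-log concentrations from 100 uM, in duplicate, 0.5% DMSO vehicle. BAX mRNA by TaqMan qRT-PCR, normalised to ACTB, GAPDH and POLR2A.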

Read-out in test [19]: adenosine kinase (ADK) gene, ADK (gene 132)
Briefly: LTEA_HepaRG_ADK: Life Technologies and Expression Analysis (LTEA) Assay for adenosine kinase (ADK) gene using HepaRG (AID 2283471). Particulars: mRNA level, 48 h; actives raise or lower the signal. The essentials:
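Differentiated HepaRG cells dosed 48 h in serum-free induction medium, 0.5% DMSO vehicle, eight half-log concentrations from 100 uM, in duplicate. ADK mRNA by TaqMan qRT-PCR normalised to ACTB, GAPDH, POLR2A; bidirectional fit versus DMSO.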

Structures are written as SMILES. The source made the active and inactive calls. Rule for the calls: active = hit-call score of the fitted dose curve at least 0.9, where 1 is the maximum; inactive = score below 0.9.

In PubChem BioAssay (EPA / NIEHS) one finds outcome and AC50 data, which are given here for two molecules.

Broad substrate specificity ATP-binding cassette transporter ABCG2 (Homo sapiens), sequence (Q9UNQ0 whole entry, looked up): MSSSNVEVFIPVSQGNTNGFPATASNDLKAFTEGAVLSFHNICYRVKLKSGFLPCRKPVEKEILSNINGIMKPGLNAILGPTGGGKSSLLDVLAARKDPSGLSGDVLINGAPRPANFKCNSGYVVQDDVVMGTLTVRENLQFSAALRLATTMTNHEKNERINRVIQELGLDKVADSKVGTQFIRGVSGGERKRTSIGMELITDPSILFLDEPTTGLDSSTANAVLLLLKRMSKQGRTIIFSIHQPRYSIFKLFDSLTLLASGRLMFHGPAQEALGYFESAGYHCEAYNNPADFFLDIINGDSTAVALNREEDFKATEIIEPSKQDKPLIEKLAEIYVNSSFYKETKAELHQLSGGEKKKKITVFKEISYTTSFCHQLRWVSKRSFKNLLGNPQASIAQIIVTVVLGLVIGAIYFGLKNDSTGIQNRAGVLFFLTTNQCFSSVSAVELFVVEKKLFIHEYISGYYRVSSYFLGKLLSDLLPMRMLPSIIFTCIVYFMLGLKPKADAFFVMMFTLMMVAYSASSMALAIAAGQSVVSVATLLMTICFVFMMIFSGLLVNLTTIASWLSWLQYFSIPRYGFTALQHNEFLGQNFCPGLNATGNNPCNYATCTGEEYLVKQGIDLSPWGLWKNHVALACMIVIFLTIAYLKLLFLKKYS

For the molecule `CCCN(CCC)c1c([N+](=O)[O-])cc(C(F)(F)F)cc1[N+](=O)[O-]`, the result in test [1], in [3], in test [4], in [5], in test [6] and in test [7] was inactive. Besides, the outcome in [8], in [9], in [10], in [11], in test [12] and in [13] was inactive. Moreover, the result in [14], in test [15], in test [16], in test [17], in [18] and in [19] was inactive. Also, in test [2], the AC50 is 50 µM (active).

`O=[N+]([O-])/N=C1\NCCN1Cc1ccc(Cl)nc1`: the AC50 in [1] is 34.6 µM (active); in [2] it was 9.92 µM (active); in [3] it was 26.3 µM (active); in test [6] it was 23.6 µM (active); in test [7], 26.9 µM (active); in [8] it was 15.9 µM (active). Further, the AC50 in test [11] is 26.6 µM (active); in [12], 24.9 µM (active); in [13] it was 35.3 µM (active); in [15], 29.7 µM (active). Besides, the molecule was classed as inactive in test [4], in [5], in test [9], in test [10], in test [14] and in [16]. Further, the call in test [17] and in [18] was inactive.
